Source: PubChem
ALOX12 inhib = 12-hLO (ALOX12) enzyme inhibition | P18054 | purified 12-hLO, xylenol orange hydroperoxide absorbance | Potency, µM (highest dose often 57.1 µM), most hits filed as inhibitors | actives 0.12% (n = 150,000); further: nearly all actives have a fitted effect of over 55% in size
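Xylenol orange chromogenic assay: hydroperoxide from 12hLO oxidises Fe(II), giving red-shifted Fe(III)-XO absorbance. Conditions: 150 nM enzyme, 40 uM arachidonic acid, 25 mM Hepes pH 7.0, 0.01% Triton X-100, 30 min, room temperature.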
aGal spleen mod = inhibitors or activators of human alpha-galactosidase in spleen homogenate. human spleen homogenate, 4MU-alpha-Gal fluorescence, 40 min. AID 2107. P06280. actives 0.008% (n = 240,000). Potency, µM (top dose mostly 80 µM), actives largely listed as inhibitors
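Human spleen homogenate (1 ug) was the enzyme source, with 4-methylumbelliferyl-alpha-D-galactopyranoside (1 mM final) in pH 5.0 citrate buffer with 0.01% Tween-20. Compounds were titrated; after 40 min at 37C, NaOH/glycine stop, 4-MU fluorescence read; AC50 from Hill fits.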
HPGD inh = HPGD (human) dehydrogenase inhibition | P15428 | purified HPGD, NADH fluorescence kinetic, PGE2 substrate | Potency, µM, hits mostly inhibitors | actives 4.3% (n = 150,000); active means well fitted inhibition curve with a large enough effect, not every such curve was filed as active; inconclusive means small, poorly fitted or top-dose-only effect, or another doubt; inactive means no such curve, though single readings can be large or run the other way
Target sequence (P15428 whole entry, looked up): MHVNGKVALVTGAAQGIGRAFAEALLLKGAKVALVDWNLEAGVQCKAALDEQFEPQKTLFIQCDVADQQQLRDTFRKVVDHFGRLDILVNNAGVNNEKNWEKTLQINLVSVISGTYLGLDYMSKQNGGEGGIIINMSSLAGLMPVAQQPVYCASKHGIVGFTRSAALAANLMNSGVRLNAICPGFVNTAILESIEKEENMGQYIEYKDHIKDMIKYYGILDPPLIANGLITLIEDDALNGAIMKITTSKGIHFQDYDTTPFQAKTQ
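20 nM HPGD preincubated 15 min at room temperature with compound in 50 mM Tris-HCl pH 8, 0.01% Tween 20. Started with 1 mM NAD+ and 30 uM prostaglandin E2; NADH fluorescence (360/450 nm) read 5 times over 30-s intervals, last minus first.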
GLA inh pH 4.5 = alpha-galactosidase A (human) inhibition, pH 4.5; purified enzyme, 4-MU-alpha-Gal fluorescence, pH 4.5; activity change, negative = inhibition, % at 105 µM; 230,000 tested, under 10 active
Target sequence (P06280 whole entry, looked up): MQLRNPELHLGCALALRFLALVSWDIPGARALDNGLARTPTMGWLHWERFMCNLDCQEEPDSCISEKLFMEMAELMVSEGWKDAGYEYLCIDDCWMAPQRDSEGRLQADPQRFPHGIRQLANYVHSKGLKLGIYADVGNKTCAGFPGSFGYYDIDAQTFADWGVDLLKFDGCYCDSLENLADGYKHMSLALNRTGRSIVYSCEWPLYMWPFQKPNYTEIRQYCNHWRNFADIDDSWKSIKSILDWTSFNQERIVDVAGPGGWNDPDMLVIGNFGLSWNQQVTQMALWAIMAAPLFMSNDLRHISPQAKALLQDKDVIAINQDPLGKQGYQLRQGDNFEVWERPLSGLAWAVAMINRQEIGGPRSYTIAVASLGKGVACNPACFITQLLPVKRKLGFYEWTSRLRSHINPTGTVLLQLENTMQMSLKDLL
PNC inhibitor = perinucleolar compartment assembly inhibition; PC3M PTB-GFP, PNC prevalence imaging, 16 h; stronger effect = lower value; activity change (PNC), negative = inhibition, % at 10 µM; actives 3.1% (n = 140,000); AID 2417;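 active means readout at or below -70, meaning at least 70% loss of cells showing the perinucleolar compartment, a nuclear body marking cancer cells; inconclusive means readout between -30 and a set limit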
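Read-out is percentage of cells bearing a perinucleolar compartment, from automated 20x imaging of fixed, Hoechst-stained PC3M PTB-GFP cells. Cells were seeded 4 h, then exposed 16 h to compound (23 nl of library stock) in duplicate plates.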
ALDH1A1 block = blocks purified human ALDH1A1 activity; Potency, µM (titrated, usually from 75.3 µM), most hits filed as inhibitors; Purified ALDH1A1, NADH fluorescence, propionaldehyde substrate; P00352; actives 7.3% (n = 220,000); active means well fitted inhibition curve with a large enough effect, not every such curve was filed as active; inconclusive means small, poorly fitted or top-dose-only effect, or another doubt; inactive means no such curve, though single readings can be large or run the other way
Large screens that a line does not name were inactive. The list is not random: actives were taken first. Their share in the collection is about 10%. Unless noted, the call rests on the fitted dose curve; in most records, active means well fitted curve in the direction sought with a large enough effect; inconclusive means small, poorly fitted or top-dose-only effect, or another doubt; inactive means no such curve, though single readings can be large; an effect the other way counts as inactive or inconclusive.

Cc1cc(/C=c2\sc3nc4ccccc4n3c2=O)c(C)n1-c1ccc(C(=O)O)cc1	ALDH1A1 block inconclusive (no result: ALOX12 inhib, HPGD inh, PNC inhibitor)
CCN1C(=O)c2ccc(C(=O)NCc3ccccc3)cc2C1=O	ALDH1A1 block 4.5µM
COc1cccc(OCc2ccc(C(=O)NCC3CCCO3)cc2)c1 (configuration not stated)	HPGD inh 10µM
N#CC1=C2SCN(Cc3ccccc3)CN2C(=O)CC1c1cccs1 (configuration not stated)	HPGD inh 20µM, ALDH1A1 block 11.2µM
C=CCn1c(CCCOc2ccc(Cl)cc2Cl)n[nH]c1=S	HPGD inh inconclusive
CCCN1CCN(C(=O)CCCn2c(C)c3cnn(-c4ccccc4)c(=O)c3c2C)CC1	ALDH1A1 block 28.2µM
CCOC(=O)c1c(C)c(C(=O)NCCCOC)c(C)n1C	HPGD inh inconclusive
CC1CCCCN1C(=O)C1CC(c2ccc(F)cc2)=NO1 (configuration not stated)	PNC inhibitor inconclusive, ALDH1A1 block 0.32µM (no result: HPGD inh)
COc1cc(-c2c(C#N)c(N)nc3c2CCCC3)cc(OC)c1OC	PNC inhibitor -100.0
CN(C)c1ccc(C(C(=O)NC(C)(C)C)N(C(=O)c2csnn2)C2CC2)cc1 (configuration not stated)	HPGD inh inconclusive, PNC inhibitor -96, ALDH1A1 block 5.6µM
Cc1ccc(NCc2ccccc2)cc1	none (no result: ALOX12 inhib, HPGD inh, PNC inhibitor)
COc1ccc(SCC(CC(C)C)N2CCN(CCc3ccccc3)CCC2=O)cc1 (configuration not stated)	none (no result: ALOX12 inhib, HPGD inh, GLA inh pH 4.5, PNC inhibitor, ALDH1A1 block)
COCCCNC(=O)/C(C#N)=C/c1cccc(NC(=O)c2ccccc2Cl)c1	ALDH1A1 block 14.1µM
CC(C)NC(=O)CSc1nc2ccccc2n1-c1ccccc1	ALDH1A1 block inconclusive
COC(=O)C1=C(C)Nc2[nH]c(=S)[nH]c(=O)c2C1c1ccc(O)cc1 (configuration not stated)	ALDH1A1 block 24µM (no result: ALOX12 inhib, HPGD inh, PNC inhibitor)
CCC/C=C(\CCC)C(NC(=O)c1ccco1)c1ccc(C(=O)OC)cc1 (configuration not stated)	none (no result: PNC inhibitor)
O=C(CSc1nc(-c2ccco2)cc(C(F)(F)F)n1)N1CCN(Cc2ccccc2)CC1	HPGD inh inconclusive, ALDH1A1 block 15.8µM
CC[C@H](C)[C@@H](NC(=O)O[C@@H]1Cc2cc(Br)ccc2O[C@H]1c1cccc(OC)c1)C(=O)OC	none (no result: ALOX12 inhib, PNC inhibitor)
O=C(CC1CCS(=O)(=O)C1)NC1CCCCC1 (configuration not stated)	PNC inhibitor inconclusive
COc1ccc(OCC(O)CNS(=O)(=O)c2cccc(Cl)c2)cc1 (configuration not stated)	ALDH1A1 block 10µM (no result: ALOX12 inhib, HPGD inh, PNC inhibitor)
CC(=O)C1C(c2ccc(F)cc2)C2C(C)=NN=C2CC1(C)O (configuration not stated)	PNC inhibitor inconclusive
Cc1ccc(S(=O)(=O)Nc2ccc(S(=O)(=O)Nc3cc(C)nc(C)n3)cc2)cc1	ALDH1A1 block 3.98µM (no result: ALOX12 inhib, HPGD inh, PNC inhibitor)
Cc1ccc(C)c(-n2c(N)c(C(N)=O)sc2=S)c1	HPGD inh inconclusive, PNC inhibitor inconclusive
O=C(O)c1ccc(N=NN2CCCCCC2)cc1	none
O=C(NCCc1ccccc1)c1ccco1	none
c1ccc(CCNc2ncnc3c2cnn3-c2ccccc2)cc1	HPGD inh 15.8µM, ALDH1A1 block inconclusive
CCOc1ccc(OCC)c(NC(=O)CN(c2ccc(C)cc2)S(=O)(=O)c2c(C)noc2C)c1	none
CCn1c(SCC(=O)N2CCCC2)nc2ccccc2c1=O	HPGD inh inconclusive
CC(C)(C)c1ccc(NC(=O)COC(=O)C2(C)CC2(Cl)Cl)cc1 (configuration not stated)	none (no result: ALOX12 inhib, HPGD inh, PNC inhibitor)
Cc1cc(NS(=O)(=O)c2ccc(NC(=O)CCCC(=O)O)cc2)nc(C)n1	PNC inhibitor -88.4
CCC(Oc1ccccc1)C(=O)Nc1nc2c(s1)C(=O)CC(C)(C)C2 (configuration not stated)	ALDH1A1 block 13µM
CCOC(=O)c1[nH]c(COC(=O)C2CC(=O)N(Cc3ccccc3)C2)c(C(=O)OCC)c1C (configuration not stated)	HPGD inh 28µM, ALDH1A1 block 40µM
COc1ccc(-c2nnc3n2N=C(c2c(OC)cccc2OC)CS3)c(OC)c1	none (no result: ALOX12 inhib, HPGD inh, GLA inh pH 4.5, PNC inhibitor, ALDH1A1 block)
CC(C)Oc1ccc(OCCn2c(=S)[nH]c3c(N)ncnc32)cc1	ALDH1A1 block 10µM (no result: ALOX12 inhib, HPGD inh, PNC inhibitor)
O=c1cc(C(F)(F)F)nc(-c2cccnc2)[nH]1	none (no result: ALOX12 inhib, HPGD inh, PNC inhibitor)
Cc1ccc(S(=O)(=O)N[C@H](C(=O)Oc2ccc3c(C(F)(F)F)cc(=O)oc3c2)c2ccccc2)cc1	HPGD inh inconclusive, ALDH1A1 block inconclusive
O=c1cc(C(F)(F)F)nc(-c2ccccc2)[nH]1	HPGD inh 14.1µM, PNC inhibitor inconclusive
COc1ccc(C(c2c(O)nc(SC)n(C)c2=O)c2c(O)nc(SC)n(C)c2=O)cc1O	PNC inhibitor inconclusive, ALDH1A1 block 14µM
S=C1SCN(C2CCCCCCCCCCC2)CN1C1CCCCCCCCCCC1	none (no result: aGal spleen mod, GLA inh pH 4.5, PNC inhibitor)
COc1ccc(-n2nc(C(=O)NCc3ccco3)c3c4ccccc4n(C)c3c2=O)cc1	HPGD inh inconclusive, GLA inh pH 4.5 inconclusive, ALDH1A1 block inconclusive
CC(=O)C1=C(O)C(=O)N(C2CCCCC2)C1c1ccccc1 (configuration not stated)	ALDH1A1 block 22.4µM
COc1cccc(-c2nc3sc4c(c3c(=O)[nH]2)CCCCC4)c1	HPGD inh inconclusive, ALDH1A1 block inconclusive
Cc1nnc(NC(=O)CSCc2ccccc2)s1	PNC inhibitor -106
O=C1C2C3C=CC(C2C(=O)N1c1cccc(O)c1)C1C2C(=O)N(c4cccc(O)c4)C(=O)C2C31 (configuration not stated)	ALDH1A1 block 1.41µM (no result: ALOX12 inhib, HPGD inh, PNC inhibitor)
COc1ccc(/C=N/N2C(=O)C3C4C=CC(CC4)C3C2=O)c(OC)c1 (configuration not stated)	ALDH1A1 block 2.24µM (no result: ALOX12 inhib, HPGD inh, PNC inhibitor)
O=C(NC(=S)NCC1COc2ccccc2O1)c1ccccc1 (configuration not stated)	ALOX12 inhib 13µM, aGal spleen mod inconclusive, PNC inhibitor inconclusive, ALDH1A1 block inconclusive
COc1cc(C2Nn3c(nnc3-c3ccccc3OC)S2)ccc1O (configuration not stated)	HPGD inh inconclusive, ALDH1A1 block 24µM
C/C(=C\C(=O)c1ccc(Br)cc1)Nc1ccc(Cl)cc1	ALDH1A1 block inconclusive
CCOC(=O)C1=C(N)OC(CCl)=C(C#N)C1c1ccsc1 (configuration not stated)	ALDH1A1 block 7.9µM
NS(=O)(=O)c1ccc(NC(=O)COC(=O)c2cc3ccccc3cc2O)cc1	none (no result: ALOX12 inhib, HPGD inh, PNC inhibitor, ALDH1A1 block)
CCc1ccc(NC(=O)CCS(=O)(=O)c2cccc3nsnc23)cc1	none
CCOC(=O)c1sc(SCC(=O)Nc2ccc(N(C)C)cc2)nc1N	PNC inhibitor inconclusive, ALDH1A1 block 22µM
O=C(N/N=C1\CCCc2ccccc21)c1cccc(Br)c1	none (no result: ALOX12 inhib, HPGD inh, PNC inhibitor)
